Measurements reported in ChEMBL document CHEMBL4513216, “Probing the Open Global Health Chemical Diversity Library for Multistage-Active Starting Points for Next-Generation Antimalarials” (ACS Infect Dis, 2020).
The campaign covered roughly 65,000 compounds. About 2,100 (3.2%) showed an effect of 50% or more. The median lay at about -52%. The sample as a whole holds a higher share of strong results than the screen did.

system: Plasmodium falciparum; assay: Screen against P. falciparum Asexual Blood Stage (ABS), at 5uM; assay type: functional, Dd2; conditions: tested at 5 uM

Compared with `O=C(CNC(=O)c1cnccn1)Nc1ncc[nH]1`, `COCC(c1cccc(C(F)(F)F)c1)N(C)C(=O)c1cnccn1` (configuration not stated) is higher in INHIBITION: -51.8% for the first, 48.8% for the second.

Going from `CCC(=O)N1CCN(c2ncnc3c(C)nn(C)c23)CC1` to `CC(C)n1nc2c(cc1=O)CN(c1ncnc3ccccc13)CC2`, the INHIBITION falls from -52.3% to -52.6%.

Compared with `O=C(NC1CCCC1)O[C@H]1COCCN(c2nc3ccccc3s2)C1`, `O=C(NC1CCCC1)O[C@H]1COCCN(c2nc3ccccc3o2)C1` is lower in INHIBITION: -31.6% for the first, -59.6% for the second.

First: CCNC(=O)O[C@H]1COCCN(c2nc3ccccc3s2)C1
Second: O=C(NC1CC1)c1nc(Cn2c(C(F)F)nc3ccccc32)no1
The INHIBITION of the first is higher: 54.8% for the first, -138% for the second.

Going from `CCOc1ccccc1CNC(=O)N1CCC(n2cncn2)CC1` to `CC(=O)N1CCCC(c2cccc(-n3ccnc3)n2)C1` (configuration not stated), the INHIBITION falls from -19.1% to -75.7%.

Compared with `COc1ccc(CN2C[C@H]3CN(Cc4ccncc4)C(=O)[C@H]3C2)cc1`, `COc1ccc(CN2C[C@@H]3CN(Cc4ccncc4)C[C@@H]3C2=O)cc1` is lower in INHIBITION: -22.1% for the first, -48% for the second.

Going from `COc1ccc(CN2C[C@@H]3CN(CCO)C[C@@H]3C2=O)cc1` to `COc1ccc(CN2CCCCC2c2n[nH]cc2-c2cc(C)no2)cc1` (configuration not stated), the INHIBITION falls from 50.3% to 35.5%.

First: Cc1cccc(CN2CCCC3(CCN(CC4CCCO4)CC3)C2)n1 (configuration not stated)
Second: c1cnc2ccc(C[C@@H]3CC[C@H](CN4CCCOCC4)O3)cc2c1
The INHIBITION of the first is lower: 45.2% for the first, 57.9% for the second.

First: COc1cc(C(=O)NCC2CC2)nc2c(C)cc(F)cc12
Second: COc1ccccc1CN1CCCCC1c1n[nH]cc1-c1cc(C)no1 (configuration not stated)
The INHIBITION of the first is lower: -103% for the first, 66.4% for the second.

First: C[C@@H]1CN(c2nc3c(cc2C(N)=O)CCC3)CC[C@@]1(O)C1CCC1
Second: C[C@@H]1CN(c2nc(N)nc3c2CCC3)CC[C@@]1(O)C1CCC1
The INHIBITION of the first is lower: -80.6% for the first, 68.5% for the second.

First: C[C@@H]1CN(c2nc(N)nc3c2CCC3)C[C@]1(C)O
Second: CCc1nc2n(n1)CC(NCc1nnc(C(C)C)o1)CC2 (configuration not stated)
The INHIBITION of the first is higher: -48.4% for the first, -107% for the second.

Going from `COc1ccc(CN(C)C(=O)CN2CC(n3cccn3)C2)cc1F` to `CN(C)C(=O)Cn1c2c(ccc1=O)CCN(Cc1cnn(C)c1)CC2`, the INHIBITION falls from 26.7% to -39.8%.

Compared with `CCNC(c1cccnc1)c1ccc(F)c(C)c1` (configuration not stated), `CCCNC(c1cccnc1)c1ccc(F)c(C)c1` (configuration not stated) is higher in INHIBITION: 25.4% for the first, 57.9% for the second.

Going from `CCCNC(c1ccc(F)cc1)c1cccnc1` (configuration not stated) to `OC(CNCCn1cccn1)c1cccc(F)c1` (configuration not stated), the INHIBITION falls from 35.6% to -25.4%.

Compared with `CCOCC(=O)N1C[C@@H]2COC[C@]2(c2nc(C)no2)C1`, `CCOCc1cncc2c1CCN(C(=O)c1cscn1)C2` is higher in INHIBITION: -63.5% for the first, -43.3% for the second.

First: Cc1cc(C)nc(N2CCCC(c3cccc(-n4ccnc4)n3)C2)n1 (configuration not stated)
Second: c1cnc(N2CCCC(c3cncc(-n4ccnc4)n3)C2)nc1 (configuration not stated)
The INHIBITION of the first is higher: 66.3% for the first, -20.6% for the second.

Going from `O=C(Cc1ccccn1)N1CCc2c(O)nc(-c3cnccn3)nc2C1` to `CC(=O)N1CCN(C[C@H]2CC[C@@H](Cc3ccc4ncccc4c3)O2)CC1`, the INHIBITION rises from -157% to -16.4%.

Compared with `c1cncc(C[C@@H]2CC[C@H](CN3CCCOCC3)O2)c1`, `Cc1cc(-c2cccnc2)nc(C2CCCN2S(C)(=O)=O)n1` (configuration not stated) is higher in INHIBITION: -54% for the first, -29.8% for the second.

First: O=C(NCCCN1CCCCCC1=O)c1n[nH]c(=O)c2ccccc12
Second: Cc1cc(-c2c[nH]nc2C2CCCCN2C(=O)c2ccccc2)on1 (configuration not stated)
The INHIBITION of the first is lower: -16.5% for the first, -6.99% for the second.

Compared with `COCC(c1cccc(C(F)(F)F)c1)N(C)C(=O)c1ccncc1` (configuration not stated), `COCC(c1cccc(C(F)(F)F)c1)N(C)C(=O)c1cccnc1` (configuration not stated) is higher in INHIBITION: -196% for the first, 66.9% for the second.

Going from `COCC(=O)NC(C)c1sc(-c2ccccc2F)nc1C` (configuration not stated) to `Cc1cc(NC(=O)NCc2ccncc2)ccc1OC(C)C`, the INHIBITION falls from -22.6% to -62%.

Compared with `CCc1ccc(CN2CCCCC2c2n[nH]cc2-c2cc(C)no2)cc1` (configuration not stated), `Cc1cccc(CN2CCCCC2c2n[nH]cc2-c2cc(C)no2)c1` (configuration not stated) is higher in INHIBITION: 33.5% for the first, 52% for the second.

Going from `COc1cccc(CN2CCCCC2c2n[nH]cc2-c2cc(C)no2)c1` (configuration not stated) to `O=C(c1sccc1C1CC1)N1CCN(Cc2cscn2)CC1`, the INHIBITION falls from 35.3% to -52.2%.

Going from `COC(=O)c1ccc(CN(C)C(=O)c2cnsn2)cc1` to `N#Cc1ccc(F)c(CNC(=O)NC(CO)Cc2ccccc2)c1` (configuration not stated), the INHIBITION falls from -39.8% to -90.6%.

Compared with `O=C(c1cocn1)N1C[C@@H]2CN(Cc3ccco3)CCO[C@@H]2C1`, `OC(CNCCn1cccn1)c1cccc(Br)c1` (configuration not stated) is higher in INHIBITION: -6.8% for the first, 64.3% for the second.

Compared with `CC(C)CC(=O)N(C)Cc1nc(C(F)(F)F)cs1`, `OC(CNCCn1cccn1)c1ccc(Br)cc1` (configuration not stated) is higher in INHIBITION: -49.5% for the first, -6.84% for the second.
